a7 integrin act = qHTS for Activators of Integrin-Mediated Alleviation for Muscular Dystrophy. AID 624291, 2012. alpha7betagal myoblasts, beta-gal FDG fluorescence, 48 h. Potency, µM (series often up to 38.3 µM), most hits filed as activators. 0.064% of 350,000 active; also: nearly all actives have a fitted effect of over 60% in size
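Alpha7betagal+/- myoblasts (passage 13) were plated 16-24 hr, then exposed to compounds (1:260 dilution of DMSO stock) for 48 hours at 37C. After MPER lysis, β-galactosidase reporter activity was read as FDG fluorescence (ex 480/em 540) after 30 minutes.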
D3 ag = qHTS of D3 Dopamine Receptor Agonist: qHTS | 0.58% of 410,000 active | D(3) dopamine receptor (Homo sapiens), P35462 | AID 652048, 2013 | max activation, % | D3R DiscoveRx beta-arrestin cells, luminescence, 90 min; in the data active = max activation above about 30%
Target sequence (P35462 whole entry, looked up): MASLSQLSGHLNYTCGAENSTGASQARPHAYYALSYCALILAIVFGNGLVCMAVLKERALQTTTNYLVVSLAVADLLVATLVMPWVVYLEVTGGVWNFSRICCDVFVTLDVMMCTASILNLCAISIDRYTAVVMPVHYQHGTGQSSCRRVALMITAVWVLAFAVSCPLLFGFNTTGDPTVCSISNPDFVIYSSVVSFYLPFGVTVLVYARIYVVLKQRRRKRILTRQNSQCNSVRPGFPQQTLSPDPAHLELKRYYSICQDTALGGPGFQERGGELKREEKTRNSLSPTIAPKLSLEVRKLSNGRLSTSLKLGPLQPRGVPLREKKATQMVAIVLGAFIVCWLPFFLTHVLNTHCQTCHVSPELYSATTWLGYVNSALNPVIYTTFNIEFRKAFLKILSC
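Cells at 1500/well, incubated overnight, then treated with pinned compounds (dopamine as control) for 90 min at 37 degrees C. DiscoveRx reagent added for 30 - 60 minutes at room temperature; luminescence read.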
MBNL1-CUG inh = qHTS Assay for Inhibitors of MBNL1-poly(CUG) RNA binding. Muscleblind-like protein 1 (Homo sapiens), Q9NR56. TR-FRET MBNL1-His/biotin-(CUG)12 binding, 665/545 ratio. Potency, µM (titrated, usually from 57.5 µM), most hits filed as inhibitors. 0.036% of 280,000 active. AID 2675, 2010; active = well fitted inhibition curve with a large enough effect in the signal ratio, with a control signal flat, not every such curve was filed as active; inconclusive = small, poorly fitted or top-dose-only effect, or effect the other way, or a change in a side signal; inactive = no such curve, though single readings can be large or run the other way; the % refers to the signal ratio
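Inhibition of protein-RNA binding appears as loss of TR-FRET between terbium anti-His antibody on MBNL1-His and streptavidin-XL665 on biotin-(CUG)12. Activity is normalized to buffer-only and uninhibited-complex controls.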
DRD3 antagonist = qHTS of D3 Dopamine Receptor Antagonist: qHTS. D(3) dopamine receptor (Homo sapiens), P35462. D3R cells, DiscoveRx beta-arrestin luminescence, antagonist mode; stronger effect = lower value. max response, negative = inhibition, %. 2.5% of 360,000 active. AID 652054, 2013; in the data active = max response below about -50%; inconclusive = no clear call, values can overlap the other calls
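Cells plated overnight at 1500 cells/well, then exposed to library compounds with dopamine controls for 90 minutes at 37 degrees C. DiscoveRx reagent added for 30–60 minutes at room temperature; luminescence read, quantitative HTS format.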
PTHR1 ag = qHTS for PTHR1 Agonists: Primary Screen. Parathyroid hormone/parathyroid hormone-related peptide receptor (Homo sapiens), Q03431. HEK293 GP2 PTHR1 cells, GloSensor cAMP luminescence, 1 h. Potency, µM (titrated, usually from 115 µM), most hits filed as activators. 0.075% of 410,000 active. AID 743266, 2014; also: nearly all actives have a fitted effect of over 55% in size
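HEK-293-derived GP2 cells expressing PTHR1 and a GloSensor cAMP reporter, 3,000/well, plated overnight, given luciferin plus IBMX (each 0.5 mM as added) for 1 h at 37 °C, then compound for 1 h at 37 °C. Luminescence was read after 15 min at room temperature.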
CBFb-RUNX1 inh = qHTS Assay for Compounds Blocking the Interaction Between CBF-beta and RUNX1 for the Treatment of Acute Myeloid Leukemia | 230,000 tested, under 10 active | AlphaScreen CBFb-His/RUNX1-biotin binding, biochemical | AID 1477, 2009 | Potency, µM (top dose mostly 59.8 µM), usual class: inhibitors
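Read-out: AlphaScreen. Format: His-CBF-beta with biotinylated RUNX1 (30 nM each) preincubated 20 min, compound 15 min, Ni-chelate plus streptavidin beads 90 min; room temperature throughout.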
Numbers stand for hits; n = inactive; u = inconclusive; x = not tested or not shown; ! = not confirmed by another sample; [ ] = another dose, or the depositor's remark. This is a sample that favours compounds with a hit; in the whole collection about 2.8% have one here. Unless noted, calls follow the shape of the dose curve; as a rule, active = well fitted curve in the direction sought with a large enough effect; inconclusive = small, poorly fitted or top-dose-only effect, or another doubt; inactive = no such curve, though single readings can be large; an effect the other way counts as inactive or inconclusive.

SMILES	a7 integrin act	D3 ag	MBNL1-CUG inh	DRD3 antagonist	PTHR1 ag	CBFb-RUNX1 inh
CCOc1ccc(CCN2C(=S)N([C@@H](Cc3ccc(O)cc3)CN3CCC[C@@H]3CN3C(=S)NC[C@@H]3CC(C)C)C[C@@H]2Cc2ccc(O)cc2)cc1	x	n	x	-79.7	n	x
COC(=O)[C@@]12C[C@@H](CC(=O)N3CCC(c4ccccc4)CC3)C(=O)N(Cc3ccc4c(c3)OCO4)C1=CCC(C)(C)C2	x	n	x	n	n	x
CN(CC(=O)Nc1cc(Cl)ccc1-n1cncn1)Cc1ccccc1N1CCOCC1	n	n	x	n	n	x
COc1ccc(CCN(C)Cc2c(O)ccc3ccccc23)cc1OC	n	n	n	n	n	x
Cc1ccc(CN2CCN(Cc3cnn(-c4ccc(F)cc4)c3)CC2CCO)o1 (stereo not drawn)	n	n	n	u	n	n
COCCn1nnnc1C(c1ccc(C)cc1)N1CCN(Cc2ccc3c(c2)OCO3)CC1 (stereo not drawn)	n	n	n	n	n	n
O=S(=O)(O)c1cc(O)c2c(O)c(N=Nc3cc(Cl)ccc3O)c(S(=O)(=O)O)cc2c1	n	n	u	-61	n	x
Cc1[nH]c2ccc(C(=O)NCCN3CCCCCC3)cc2c1C	n	n	n	-70	n	x
CN1CCN(c2nc(-c3ccncc3)nc3ccccc23)CC1	n	n	n	n	n	n
CCCN1CCN(C(=O)c2ccc(CS(=O)c3ccc(Br)cc3)o2)CC1 (stereo not drawn)	n	n	x	n	n	x
COc1cc(NC(=O)CSc2nnc(-c3ccncc3)o2)cc(OC)c1OC	n	n	n	n	n	x
COc1ccc(C2=CC(=O)N(Nc3ccccc3)C2=O)cc1	n	n	n	-62	n	n
CCOC(=O)C(=CNc1ccc(C)cc1C)C(=O)OCC	n	n	n	n	n	n
CCc1nnc(NC(=O)c2ccc(S(=O)(=O)N(CC)Cc3ccccc3)cc2)o1	n	n	n	-99.1	n	n
CC(=O)Nc1c2c3c(cccc3n(C)c1=O)C(=O)c1ccccc1-2	n	n	u	-50.6	n	n
O=C(c1[nH]c(C(F)(F)F)nc1-c1ccccc1)N1CCN(c2cccc(C(F)(F)F)n2)CC1	x	n	x	-55	n	x
COc1ccc(CNC(=O)c2cc(-c3ccc(C)c(C)c3)n[nH]2)cc1	x	n	x	x	n	x
Cc1ccc(NC(=O)CCN2CCN(C/C=C/c3ccccc3)CC2)cc1	n	n	n	-53	n	n
CN[C@H](CC(C)C)C(=O)N[C@H]1C(=O)N[C@@H](CC(N)=O)C(=O)N[C@H]2C(=O)N[C@H]3C(=O)N[C@H](C(=O)N[C@@H](C(=O)O)c4cc(O)cc(O)c4-c4cc3ccc4O)[C@H](O)c3ccc(c(Cl)c3)Oc3cc2cc(c3O[C@@H]2O[C@H](CO)[C@@H](O)[C@H](O)[C@H]2O[C@H]2C[C@](C)(N)C(O)[C@H](C)O2)Oc2ccc(cc2Cl)[C@H]1O (stereo partly drawn)	x	n	x	x	x	x
Cc1ccc2[nH]c(CNC(=O)c3ccc(F)cc3)cc2c1	n	n	n	n	n	x
CCN(C(=O)c1cc2cc(Br)cc(OC)c2oc1=O)c1ccccc1	x	n	x	x	n	x
Cc1ccccc1NC(=O)/C(C#N)=C/c1ccc(-c2ccc(Cl)c(C(=O)O)c2)o1	n	n	u	-66.1	n	x
COCCn1nnnc1C(c1cc2cccc(C)c2[nH]c1=O)N1CCN(c2ccccc2F)CC1 (stereo not drawn)	n	n	u	-54	n	n
O=C(CSc1nc2c([nH]c3ccccc32)c(=O)n1-c1ccccc1F)NCC1CCCO1 (stereo not drawn)	n	n	n	-78	n	x
Cc1ccc(OCCN2C(=O)c3ccccc3C2=O)c([N+](=O)[O-])c1	n	n	n	-69	n	n
SMILES	a7 integrin act	D3 ag	MBNL1-CUG inh	DRD3 antagonist	PTHR1 ag	CBFb-RUNX1 inh
Cc1ccnc(N2CCC(C(=O)Nc3ccc4c(c3)OCCO4)CC2)n1	n	n	n	n	n	n
Cc1ccc2cc(C#N)c(N3CCN(C)CC3)nc2c1	n	n	n	-82	n	n
Cn1cc(CN2CCC(n3nccc3NC(=O)c3ccccc3Cl)CC2)c2ccccc21	n	n	n	-52	u	x
CCCCn1nnnc1C(c1ccccc1)N1CCN(c2cc(C)ccc2C)CC1 (stereo not drawn)	x	n	x	n	n	x
COc1ccc(CNC(=O)COC(=O)c2cc(-c3ccco3)nc3ccccc23)cc1	x	x	n	x	x	x
Cc1ccc(S(=O)(=O)Nc2cc(C(=O)NCCN(C)C)ccc2N2CCCCC2)cc1	n	n	n	-64	n	n
Cc1cc(-c2ccccc2)c2ccc(NC(=O)C(C)(C)C)nc2n1	n	n	u	n	n	x
Cc1ccc(NC(=S)NNC(=O)c2cn(C)nc2C)cc1	n	n	n	-66.9	n	n
CN1C(=O)N(C)C2(c3ccccc3)N(C)C(=O)NC12c1ccccc1 (stereo not drawn)	n	n	n	-57	n	n
CSc1ccc2c(c1)C(N1CCN(C)CC1)Cc1ccc(F)cc1S2 (stereo not drawn)	n	n	x	-95	n	x
CN1CCN(c2nc(-c3ccc(Cl)cc3)nc3ccccc23)CC1	n	n	n	-61	n	x
COC(=O)c1[nH]c2ccccc2c1NC(=O)CN1CCCCCC1	n	n	n	-53	n	n
O=C(Cn1c(=O)c2ccccc2n(CC(=O)Nc2ccc(F)cc2)c1=O)NCCc1ccccc1	x	n	x	x	n	x
CCc1nc2c(OCC(=O)c3ccc(F)cc3)cccn2c1N(C)C(=O)c1cccs1	x	n	x	n	n	x
C=CCN1CCc2nc(N)sc2CC1	x	92.8	n	n	n	n
CC1CCN(CCc2nc3cc(NC(=O)NC4CCCCC4)ccc3n2C)CC1	n[7.66 µM]	n	n	-86	n	n
OCC[C@@H]1C[C@@H](O)[C@H](O)[C@@]2(Cc3ccccc3O2)O1	n	n	n	n	n	x
CC(=O)OC[C@@H]1O[C@@H](O/N=C2/C[C@@H](O)[C@@H](O)[C@@H]3[C@H]4C(=O)N(c5ccc(F)cc5F)C(=O)[C@@H]4CC[C@H]23)[C@H](OC(C)=O)[C@H](OC(C)=O)[C@@H]1OC(C)=O	x	x	x	x	x	n[13.1 µM]
c1ccc(-c2ncc(CN3CCN(c4ccccn4)CC3)[nH]2)cc1	n	n	x	-104.8	n	n
COc1ccccc1C(=O)NC(=O)CSc1nnnn1C	n	n	x	n	n	x
C/C(=N\NC(=O)C(c1ccccc1)c1ccccc1)c1ccccn1	n	n	n[11.5 µM]	-76	n	n
CC(C)C[C@@H]1O[C@H](C(C)C)Cc2[nH][nH]c(=O)c21	x	n	x	n	n	x
Clc1cccc(CNc2cc(-c3ccccc3)nc3nncn23)c1	x	n	x	x	n	x
CNS(=O)(=O)c1cn(CC(=O)N2CCN(c3ccccc3F)CC2)cc1S(=O)(=O)NC	x	n	x	x	n	x
Cc1ccc(Oc2cc([N+](=O)[O-])cc3c2C(=O)Nc2ccccc2O3)cc1	n	49	n	n	n	n
O=C(/C=C/c1ccccc1)N1CCN(CC(O)COc2ccccc2)CC1 (stereo not drawn)	n	n	n	-71.1	n	n
